Data reported in PubChem BioAssay AID720650 (Broad Institute, 2013).
A number with no mark means an inactive call. The source made the active and inactive calls. How the calls were made is not given here.

Assay: C difficile toxins, biochemical counterscreen, UDPG substrate absence, confirmatory dose response (AID 720650)
Conditions: series mostly up to 19.5 µM; activity change, negative = inhibition: at the top concentration

SMILES	AC50	activity change, negative = inhibition [%]
O=C(CSc1nc2ccccc2[nH]1)NC1CCCc2ccccc21 (centres undefined)	> 39 µM	
C=CCn1c(C)cc(C(=O)COC(=O)CCc2cc(OC)c(OC)c(OC)c2)c1C		-24.1
COc1ccccc1C(=O)Nc1cccc(Oc2c(F)c(F)c(F)c(F)c2F)c1	> 39 µM	
CCOC(=O)C1=C(C)Nc2nnnn2C1c1ccc(OC)c(Br)c1 (centres undefined)	> 39 µM	
Nc1nc(Nc2ccccc2)n[nH]1	> 39 µM	
COc1ccc(CNC(=O)C2=CC(c3ccc(C)cc3)=NS(=O)(=O)N2C)cc1		-9.88
COc1ccc(C(=O)/C=C/c2ccc(O)cc2)c2c1CC(O)C(C)(C)O2 (centres undefined)		-8.07
Cc1ccc(C(=O)NC(=S)NNC(=O)CC#N)cc1	5.73 µM (active)	
CN1C(=O)c2cc(NC(=O)c3cccc(F)c3)ccc2OC[C@H]2O[C@H](CC(=O)NCC3CCCCC3)CC[C@@H]21	inactive	
CCCN1CCN(C(=O)C2CCN(S(=O)(=O)c3c(C)noc3/C=C/c3ccc(C)cc3)CC2)CC1		-11.9
COc1cc(/C=C/C(=O)OCC(=O)NC(=O)NC(C)(C)C)ccc1O		6.81
CNC(=O)C[C@@H]1CC[C@@H]2[C@H](COc3ccc(NS(=O)(=O)c4ccccc4C)cc3C(=O)N2C)O1		11.4
O=c1[nH][nH]c(=O)c2c1[nH]c(=S)n2Cc1ccccc1		-10.1
CCOc1ccccc1/C=C/c1onc(C)c1S(=O)(=O)N1CCC(C(=O)N(CC)CC)CC1		-11.7
CNC(=O)C[C@H]1CC[C@@H]2[C@@H](COc3ccc(NC(=O)c4ccc(OC)cc4)cc3C(=O)N2C)O1		-23.2
Cc1c(CNC(=O)c2c([N+](=O)[O-])cnn2C)cnn1C		-1.66
COc1ccc(-c2ccc3c(c2)[C@H]2[C@H](CCN2C(=O)CN2CCOCC2)[C@@H](CO)N3)cc1	11 µM (active)	
CSc1nc(Cl)cc(Nc2ccc(O)cc2)n1		-7.48
COc1ccc(C(=O)Nc2c(-c3cccs3)c(=O)c3ccccc3n2C)cc1		-20.1
CCC(=O)Nc1ccc2c(c1)OC[C@H](C)N(C(=O)NC(C)C)C[C@@H](C)[C@@H](OC)CN(C)C2=O		-2.17

SMILES	AC50	activity change, negative = inhibition [%]
COc1cc(/C=C/C(=O)OCC(=O)N(C)Cc2ccccc2)ccc1O		-5.74
CNC(=O)C1CCN(S(=O)(=O)c2c(C)noc2/C=C/c2ccc(C)cc2)CC1		-2.85
CC1C(=O)C(C)C(c2ccc([N+](=O)[O-])cc2)NC1c1ccc([N+](=O)[O-])cc1 (centres undefined)		-6.78
C/C(=N\NC(=O)c1ccccc1O)c1cccc(NC(=O)c2ccccc2)c1		-12.3
Nc1ccc(N=Nc2ccc(O)cc2)c(N)n1	7.86 µM (active)	
O=c1onc(-c2ccccc2)n1Cc1ccc([N+](=O)[O-])cc1		-8.73
COc1ccc(C(O)(C(C)C)C(CN2CCOCC2)c2ccccc2)cc1 (centres undefined)		-13.9
CCOc1ccc(/C=N/n2nnnc2N)cc1O		5.99
CC(C)Cc1[nH]c(=O)c(C#N)c2c1CCCC2		6.43
COC(=O)C1=C(c2ccc(F)cc2OCc2ccccc2)C[C@@H]2CC[C@H]1N2C(=O)NCCOc1ccccc1		6.43
CCCCn1c(-c2ccccc2C)nc2cc3[nH]c(=O)c(C(C)C)nc3cc21		-15.5
Nc1cc(=O)[nH]c(SCC(=O)Nc2ccccc2Sc2ccc(Cl)cc2)n1		-18
COc1ccc(CNC(=O)c2cc3c(s2)CN(Cc2ccccc2)C3)cc1		-2.76
c1ccc(-c2nnc(OCC3CCCO3)c3ccccc23)cc1 (centres undefined)		-9.88
CCN1CCN(c2oc(-c3ccccc3C)nc2S(=O)(=O)c2ccccc2)CC1		-15.4
O=S(=O)(NC1CCCCCCC1)c1ccc(F)cc1		-9.37
CN1c2ccc(-c3ccccc3)cc2[C@H]2[C@H](CCN2C(=O)CN2CCOCC2)[C@H]1CO	7.83 µM (active)	
Cc1ccc(NNC(=O)c2ccno2)cc1Cl	0.401 µM (active)	
Cc1cc(C)c2sc(NNC(=O)C3COc4ccccc4O3)nc2c1 (centres undefined)	0.645 µM (active)	
